Measured values from article PMC4336329 (PLoS ONE, 2015).
Among all 310,000 compounds or so, about 2,200 (0.71%) showed an effect of 50% or more. Effects have a minus sign here. What follows is part of a selection rich in strong results, with near analogues and random picks from the rest.

Target: human ether-à-go-go-related gene (hERG) potassium channel (human, UniProt Q12809)
Experiment: primary screen, population patch clamp on CHO cells stably expressing hERG; higher = less effect of the substance

Chain of human ether-à-go-go-related gene (hERG) potassium channel (Q12809 whole entry, looked up): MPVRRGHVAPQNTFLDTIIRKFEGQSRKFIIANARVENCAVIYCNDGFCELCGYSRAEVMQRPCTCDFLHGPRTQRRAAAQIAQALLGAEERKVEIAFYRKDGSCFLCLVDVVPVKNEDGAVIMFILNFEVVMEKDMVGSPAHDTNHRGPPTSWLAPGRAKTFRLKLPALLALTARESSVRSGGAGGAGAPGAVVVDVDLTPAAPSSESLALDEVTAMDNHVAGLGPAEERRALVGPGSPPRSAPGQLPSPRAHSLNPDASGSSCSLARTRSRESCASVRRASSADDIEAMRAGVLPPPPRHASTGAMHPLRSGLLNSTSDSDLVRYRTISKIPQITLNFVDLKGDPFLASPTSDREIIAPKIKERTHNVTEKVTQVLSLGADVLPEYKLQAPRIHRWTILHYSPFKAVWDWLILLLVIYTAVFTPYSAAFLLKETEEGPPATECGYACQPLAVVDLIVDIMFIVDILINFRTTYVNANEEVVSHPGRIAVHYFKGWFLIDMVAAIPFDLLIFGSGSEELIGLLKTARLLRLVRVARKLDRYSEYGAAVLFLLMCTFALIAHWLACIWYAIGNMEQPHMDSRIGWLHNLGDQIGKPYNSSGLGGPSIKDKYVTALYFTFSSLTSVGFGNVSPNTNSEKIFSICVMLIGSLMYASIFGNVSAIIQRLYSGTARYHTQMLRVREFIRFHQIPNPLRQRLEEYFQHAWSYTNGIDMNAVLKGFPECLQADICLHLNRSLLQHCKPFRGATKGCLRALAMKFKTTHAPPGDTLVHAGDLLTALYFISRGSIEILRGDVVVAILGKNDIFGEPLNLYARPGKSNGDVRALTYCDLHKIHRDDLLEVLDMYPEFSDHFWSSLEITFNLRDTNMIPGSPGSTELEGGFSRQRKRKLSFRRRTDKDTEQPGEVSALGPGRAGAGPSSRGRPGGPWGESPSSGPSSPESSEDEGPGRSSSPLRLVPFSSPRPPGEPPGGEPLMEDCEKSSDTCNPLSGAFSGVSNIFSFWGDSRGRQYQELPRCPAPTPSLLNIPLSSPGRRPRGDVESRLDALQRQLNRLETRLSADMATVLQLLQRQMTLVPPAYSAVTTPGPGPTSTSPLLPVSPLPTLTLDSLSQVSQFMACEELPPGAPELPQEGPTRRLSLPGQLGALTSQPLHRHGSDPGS

SMILES | hERG current change (%, negative = inhibition) at 1uM [%]
COc1cc(C2SCCS2)cc(Br)c1Oc1ncccc1[N+](=O)[O-] | 10.3
Cc1nc(-c2cnn(-c3ccccc3)c2)c2cc(C)oc2n1 | 10.3
CCCCN(CCCC)CCNC(=O)CN1C(=O)CSc2ccc(S(=O)(=O)N3CCCCC3)cc21 | -51.7
CCC(=O)N1CCN(c2ccccc2NC(=O)c2ccc([N+](=O)[O-])o2)CC1 | -60.5
COc1ccc(OC)c(C(=O)c2coc3ccc(O)c(CN(C)C)c23)c1.Cl | 9.87
COc1cc(C)c(CN2CCN(CC(=O)Nc3ccccc3C(=O)NC3CC3)CC2)cc1OC | -87.6
Cc1nc(C)n(CC(O)COc2ccc3ccccc3c2)n1 (centres unmarked) | -0.527
CCOCCCn1c(=NC(=O)c2cccs2)c(C#N)cc2c(=O)n3ccccc3nc21 | -49.3
OCCC1CN(Cc2nc(-c3ccccc3)cs2)CCN1Cc1ccc(F)cc1 (centres unmarked) | -47.1
CCOc1ccccc1NC(=O)CSc1nnc(Cc2cccn2C)n1-c1ccc(F)cc1 | -8.2
COc1ccc(-n2c(-c3ccc(Cl)cc3)c[n+]3c2CCc2ccccc2-3)cc1.[Br-] | -70.3
COc1ccccc1N1CCN(C2CCCN(C(=O)CCC(=O)N(C)C)C2)CC1 (centres unmarked) | -3.24
COc1cc(/C=N/NC(=O)c2ccc3nc[nH]c3c2)cc(OC)c1OC | 10.6
CNC(=O)CC1C(=O)N(c2ccc(Cl)cc2)C(=S)N1CCc1ccc(OC)c(OC)c1 (centres unmarked) | 10.1
COc1ccc(NC(=O)NC2(C(=O)N3CCCC(C)C3)CCCCC2)cc1 (centres unmarked) | 14.1
CN1C(CC(=O)c2ccccc2)CCCC1CC(O)c1ccccc1 (centres unmarked) | -55.2
COC(=O)c1ccc(-c2nc(CN3CCCN(C(=O)c4ccco4)CC3)c(C)o2)cc1 | -15
Cc1cc2oc(C(=O)N(Cc3ccccc3)c3ccccn3)cc(=O)c2cc1Cl | 10.6
COc1ccc(CCC(=O)N2CCN(C3CCCCC3)CC2)cc1 | -56.7
COc1ccc(C(=O)C2CN(C)CC2c2ccc(Cl)cc2)cc1 (centres unmarked) | -18.3
COc1ccc(C(=O)N2CCCC(Nc3ccc(C)c(C)c3)C2)cc1 (centres unmarked) | -0.108

SMILES | hERG current change (%, negative = inhibition) at 1uM [%]
COc1cc2cc(CN(CCN3CCCC3)C(=O)Nc3ccc(F)cc3)c(=O)[nH]c2cc1OC | 3.06
CCOC(=O)c1ccc2c(c1)n(CC)c(/C=C/N(C)c1ccccc1)[n+]2CC.[I-] | -66.2
CCOC(=O)C(C)Oc1ccc(C2NC(=O)NC(C)=C2C(C)=O)cc1Br (centres unmarked) | 4.32
CCOC(=O)c1sc2ncnc(N3CCN(CC)CC3)c2c1C | -9.54
CC(=O)/C=C\c1ccccc1OC(=O)c1cc2ccccc2oc1=O | 16.3
CCN(C1CCCCC1)S(=O)(=O)CCNC(=O)c1ccccc1 | 2.25
CCOC(=O)c1nc2cc3n(c(C)c-2c1C)C(C)C(CC)=C3C.Cl (centres unmarked) | -39.5
CCOC(=O)N1CCC(NC(=O)c2cc(-c3ccc(F)cc3)[nH]c2C)CC1 | 11.6
Cc1cc(C(=O)OCC(=O)N2C(C)CCCC2C)c(C)o1 (centres unmarked) | 9.75
CSc1ccc(/C=N/NC(=O)CN2CCN(Cc3ccc(Cl)cc3)CC2)cc1 | 2.29
COc1cccc(NC(=S)NNC(=O)Cn2nc(C(F)(F)F)cc2C)c1 | 9.84
COc1cc(S(=O)(=O)Nc2ccccc2N2CCCCC2)ccc1NC(C)=O | -4.5
CCC(C)(C)c1ccc(OCCCC[n+]2ccccc2)c(C(C)(C)CC)c1.[Br-] | -28.5
Cc1cc(N2CCC(C(=O)NCC3CC3)CC2)nc(-c2ccccc2)n1 | -53
CCC(=O)NC(=S)NNC(=O)c1ccc([N+](=O)[O-])cc1 | 8.99
COC(=O)c1ccccc1C(=O)N(Cc1cccnc1)CC1CCCN(C2CCCCC2)C1 (centres unmarked) | -7.49
CCCCNC(=O)N1CCN(Cc2ccc(F)cc2)CC1 | 9.29
CCOCCCNC(=S)Nc1ccc2nc(N3CCOCC3)cc(C)c2c1 | 9.64
COCCSc1nc2c(c(=O)[nH]c(=O)n2C)n1Cc1cccc(C)c1 | -5.69
Cc1cc(C)nc(SCCC(=O)N(C)C)n1 | 11
